Results reported in PubChem BioAssay AID2073 (Sanford-Burnham Center for Chemical Genomics, 2009).
Among all 290,000 compounds or so, about 570 (0.2%) were called active. Another 1% or so got no clear call; they are omitted. This is one part of a sample in which actives are shown more often than they occur. Rule as the data show it: active = inhibition mostly above about 51% (no sharp cut-off); inconclusive = no clear call, values can overlap the other calls; inactive = mostly below about 53%.

Molecular target: Voltage-dependent N-type calcium channel subunit alpha-1B (Homo sapiens) (UniProt Q00975)
Experiment: inhibitors of Mint1-CaV2.2 protein interaction, biochemical, HTRF (AID 2073)
Details: at 20 µM, stronger effect = higher value
[1] = measured here: average of repeat tests

Sequence of Voltage-dependent N-type calcium channel subunit alpha-1B (Homo sapiens) (Q00975 whole entry, looked up): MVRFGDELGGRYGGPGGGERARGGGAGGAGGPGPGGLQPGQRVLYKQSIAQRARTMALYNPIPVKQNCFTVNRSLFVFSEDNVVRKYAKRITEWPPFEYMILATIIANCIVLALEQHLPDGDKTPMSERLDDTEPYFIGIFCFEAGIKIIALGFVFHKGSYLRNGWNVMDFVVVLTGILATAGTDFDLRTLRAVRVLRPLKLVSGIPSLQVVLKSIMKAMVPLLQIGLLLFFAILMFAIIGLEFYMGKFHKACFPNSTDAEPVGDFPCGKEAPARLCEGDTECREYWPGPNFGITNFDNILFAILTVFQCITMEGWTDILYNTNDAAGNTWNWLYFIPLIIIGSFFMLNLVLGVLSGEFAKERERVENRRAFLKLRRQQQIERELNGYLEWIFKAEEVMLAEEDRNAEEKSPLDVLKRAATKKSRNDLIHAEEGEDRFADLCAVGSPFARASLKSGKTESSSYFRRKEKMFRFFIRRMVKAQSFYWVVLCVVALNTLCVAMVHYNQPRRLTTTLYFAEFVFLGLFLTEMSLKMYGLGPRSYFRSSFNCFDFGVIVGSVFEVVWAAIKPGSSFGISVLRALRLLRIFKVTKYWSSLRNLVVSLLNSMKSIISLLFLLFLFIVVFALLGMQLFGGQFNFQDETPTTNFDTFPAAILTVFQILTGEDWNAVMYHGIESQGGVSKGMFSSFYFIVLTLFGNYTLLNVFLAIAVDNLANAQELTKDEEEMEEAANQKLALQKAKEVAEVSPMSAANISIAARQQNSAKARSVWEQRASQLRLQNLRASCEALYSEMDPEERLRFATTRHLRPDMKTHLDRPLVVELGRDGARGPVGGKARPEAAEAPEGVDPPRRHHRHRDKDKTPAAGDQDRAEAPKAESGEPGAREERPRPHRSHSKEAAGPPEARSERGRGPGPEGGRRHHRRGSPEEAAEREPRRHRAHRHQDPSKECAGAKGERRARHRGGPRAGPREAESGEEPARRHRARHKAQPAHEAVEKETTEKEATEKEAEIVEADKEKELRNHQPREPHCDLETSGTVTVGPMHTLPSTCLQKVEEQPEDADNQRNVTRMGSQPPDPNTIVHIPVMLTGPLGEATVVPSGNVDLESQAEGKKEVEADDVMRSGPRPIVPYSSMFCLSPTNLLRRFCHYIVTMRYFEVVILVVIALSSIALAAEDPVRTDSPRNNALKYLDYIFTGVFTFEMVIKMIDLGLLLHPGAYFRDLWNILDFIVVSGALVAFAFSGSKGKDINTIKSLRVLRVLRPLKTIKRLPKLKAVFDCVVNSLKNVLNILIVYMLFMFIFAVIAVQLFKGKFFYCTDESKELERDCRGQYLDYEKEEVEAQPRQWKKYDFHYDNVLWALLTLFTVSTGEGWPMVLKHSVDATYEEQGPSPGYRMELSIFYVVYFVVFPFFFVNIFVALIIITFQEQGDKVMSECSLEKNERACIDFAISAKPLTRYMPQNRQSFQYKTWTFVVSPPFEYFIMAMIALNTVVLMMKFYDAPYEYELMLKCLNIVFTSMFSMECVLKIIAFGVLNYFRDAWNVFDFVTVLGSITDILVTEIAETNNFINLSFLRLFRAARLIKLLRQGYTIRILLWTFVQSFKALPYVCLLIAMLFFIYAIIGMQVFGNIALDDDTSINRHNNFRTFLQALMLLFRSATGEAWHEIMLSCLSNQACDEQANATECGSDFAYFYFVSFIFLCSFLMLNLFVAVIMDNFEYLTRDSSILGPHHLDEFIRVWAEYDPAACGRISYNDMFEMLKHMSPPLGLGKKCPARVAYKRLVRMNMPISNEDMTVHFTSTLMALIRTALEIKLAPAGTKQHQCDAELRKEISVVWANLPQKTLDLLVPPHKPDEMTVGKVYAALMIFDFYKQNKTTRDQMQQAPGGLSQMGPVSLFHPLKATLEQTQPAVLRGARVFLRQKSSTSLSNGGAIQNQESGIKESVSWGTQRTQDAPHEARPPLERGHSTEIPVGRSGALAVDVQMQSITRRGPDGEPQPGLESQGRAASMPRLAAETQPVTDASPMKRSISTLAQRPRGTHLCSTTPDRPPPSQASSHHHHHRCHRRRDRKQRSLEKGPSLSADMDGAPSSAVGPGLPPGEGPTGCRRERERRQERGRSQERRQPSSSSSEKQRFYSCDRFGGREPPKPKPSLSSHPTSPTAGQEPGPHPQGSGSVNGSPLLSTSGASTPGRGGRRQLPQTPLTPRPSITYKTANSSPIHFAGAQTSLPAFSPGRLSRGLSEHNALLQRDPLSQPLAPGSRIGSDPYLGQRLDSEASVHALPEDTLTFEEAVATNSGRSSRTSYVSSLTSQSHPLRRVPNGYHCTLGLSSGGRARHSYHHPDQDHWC

Row | Structure (SMILES) | inhibition | inhibition [1] [%]
1 | O=Cc1cnc(N2CCOCC2)nc1 | 6.2% (inactive) | 
2 | COc1ccc(NC(=O)c2c3c(nc4ccccc24)CCC3)cc1S(=O)(=O)N1CCOCC1 | 59.4% (inactive) | 41.1
3 | COC(=O)c1c(C)oc(C)c1S(=O)(=O)N(Cc1ccccc1)C(C)C | -16.1% (inactive) | 
4 | COc1cc(OC)c(C2CC(=O)N3CN(c4ccccc4C)CSC3=C2C#N)cc1OC (centres undefined) | 73.1% (active) | 
5 | COc1ccc(/C=C2/SC(=O)N(CCC(=O)Nc3ccc(S(=O)(=O)Nc4nccs4)cc3)C2=O)cc1 | 53% (active) | 
6 | COc1cc(CNc2ccc3[nH]c(=O)[nH]c3c2)cc(Br)c1OCC(=O)NC(C)(C)C | -33% (inactive) | 
7 | Cc1cc2ccccn2c1C(=O)c1ccc(NN)c([N+](=O)[O-])c1 | 9.5% (inactive) | 
8 | O=C(NCCCN1CCOCC1)c1sc2cc(Cl)ccc2c1Cl | -10.3% (inactive) | 
9 | Cc1ncc(CO)c(/C=N/NC(=S)Nc2ccc(C(C)C)cc2)c1O | 16.5% (inactive) | 
10 | CCOc1ccc(N2C(=O)CC(S/C(N)=N/N=C/c3cccs3)C2=O)cc1 (centres undefined) | 10.6% (inactive) | 
11 | O=C(NCCO)c1cccc(Nc2nc(-c3ccccc3)c3cc(Cl)ccc3n2)c1 | 11.1% (inactive) | 
12 | Cc1nc2c(c(=O)n1Cc1ccccc1Cl)c1nc3ccccc3nc1n2Cc1ccco1 | 38.1% (inactive) | 
13 | CCN(CC)CCNC(=O)c1ccc(NC(=O)COc2ccccc2F)cc1 | -0.2% (inactive) | 
14 | O=C(O)c1cc(C(=O)O)cc(-c2ccc(/C=c3/sc4nc5ccccc5n4c3=O)o2)c1 | 67% (active) | 
15 | Cc1nc2cc(F)ccc2n1C1CCN(S(=O)(=O)c2ccccc2)CC1 | 5.6% (inactive) | 
16 | CCN1CCN(CCCNC(=O)Cn2nc(C)n3nc(-c4ccccc4)cc3c2=O)CC1 | 12.1% (inactive) | 
17 | Cc1ccc(NC(=O)CN(C)c2ccc(S(=O)(=O)N3CCCC3)cn2)cc1 | -2.9% (inactive) | 
18 | CCNc1nc(-c2cc(C)n(Cc3ccco3)c2C)cs1 | 71.4% (inactive) | -8.8
19 | Cc1cc(Br)ccc1OCCN1CCCC1 | 1.2% (inactive) | 
20 | NCCOc1ccc(C2CCCCC2)cc1 | -11.4% (inactive) | 
21 | Cc1ccc(N(C(=O)c2ccco2)C(C(=O)NC2CCCC2)c2cccnc2)cc1 (centres undefined) | -0.3% (inactive) | 
22 | Cc1cc(C)c(NC(=S)N(Cc2cccnc2)Cc2ccco2)c(C)c1 | 0.6% (inactive) | 
23 | Clc1ccc(N=c2ssnc2Cl)cc1 | -17.4% (inactive) | 

Row | Structure (SMILES) | inhibition | inhibition [1] [%]
24 | Cc1ccc(Nc2nc(=O)c3cccnc3s2)c(Br)c1 | -13% (inactive) | 
25 | COc1ccc2cc(C(c3nnnn3C(C)(C)C)N3CCc4ccccc4C3)c(=O)[nH]c2c1 (centres undefined) | 33% (inactive) | 
26 | Fc1ccccc1N1CCN(C2CCCN(Cc3ccccc3C(F)(F)F)C2)CC1 (centres undefined) | -0.4% (inactive) | 
27 | O=C(N/N=C/c1ccc([N+](=O)[O-])o1)c1cn(-c2ccccc2)nc1-c1ccc(Cl)cc1 | 67.5% (active) | 
28 | Cc1cc(C)c2c(=O)n(CC(=O)Nc3ccc(Cl)cc3)sc2n1 | 23.2% (inactive) | 
29 | COc1cccc(NS(=O)(=O)c2ccc3c(c2)C2C=CCC2C(c2ccc(C(=O)O)cc2)N3)c1 (centres undefined) | 56.4% (active) | 55
30 | O=S(=O)(NCC1CCCO1)c1ccc(Oc2ccccc2)cc1 (centres undefined) | 8.9% (inactive) | 
31 | O=C(Nc1ccc(F)cc1)Nc1nnc(-c2ccncc2)s1 | 50.5% (inactive) | 37.8
32 | COCC(=O)N(Cc1nc2sc(C)c(C)c2c(=O)[nH]1)C1CCCCC1 | 4.2% (inactive) | 
33 | Cc1cc(C(=O)COc2cccnc2[N+](=O)[O-])c(C)n1Cc1cccs1 | 34% (inactive) | 
34 | Cn1cccc1C(C#N)(CC#N)c1cccc(F)c1C#N (centres undefined) | 14.3% (inactive) | 
35 | C(=C\c1ccco1)/c1nc2ccccc2[nH]1 | 65.6% (active) | 
36 | CCCCc1ccc(-c2csc(/C(C#N)=C\c3ccco3)n2)cc1 | 57.8% (active) | 
37 | O=C(Nc1ccc2nc(-c3ccco3)c(-c3ccco3)nc2c1)N1CCN(c2ccccn2)CC1 | 84.9% (active) | 
38 | O=C(O)c1cc(NCc2cccs2)ccc1N1CCOCC1 | 9.9% (inactive) | 
39 | CCOC(=O)c1[nH]c2ccccc2c1CCCN1C(=O)c2ccccc2C1=O | -6.7% (inactive) | 
40 | O=C(COc1ccc(Cl)cc1Cl)c1ccc[nH]1 | 21.1% (inactive) | 
41 | COc1ccccc1N1CCN(C(=O)C2CCN(C(=O)c3cccc(Cl)c3)CC2)CC1 | 6.4% (inactive) | 
42 | O=C(CCNC(=O)N1CCn2c1nc1ccccc12)NCc1ccccc1 | -1.3% (inactive) | 
43 | Cc1nc2ccc(S(=O)(=O)NCC(=O)NCc3ccc4c(c3)OCO4)cc2s1 | 15.2% (inactive) | 
44 | CCOC(=O)c1c(-c2ccccc2)oc2ccc(OC(C)=O)cc12 | 7.9% (inactive) | 
45 | CC1CCCN(C(=O)c2ccc3c(c2NCCO)C(=O)c2ccccc2C3=O)C1 (centres undefined) | -10.5% (inactive) | 
